Data reported in article PMC4336329 (PLoS ONE, 2015).
The whole screen tested about 310,000 compounds, of which about 14,000 (4.5%) showed an effect of 50% or more. Effects have a minus sign here. This is one part of a sample in which strong results are shown more often than they occur.

What follows are compounds tested against human ether-à-go-go-related gene (hERG) potassium channel (human, UniProt Q12809) (assay: primary screen, population patch clamp on CHO cells stably expressing hERG; higher = less effect of the substance).
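Note: peak tail current of the secondary pulse compared with the same well before compound.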

human ether-à-go-go-related gene (hERG) potassium channel, sequence (Q12809 whole entry, looked up): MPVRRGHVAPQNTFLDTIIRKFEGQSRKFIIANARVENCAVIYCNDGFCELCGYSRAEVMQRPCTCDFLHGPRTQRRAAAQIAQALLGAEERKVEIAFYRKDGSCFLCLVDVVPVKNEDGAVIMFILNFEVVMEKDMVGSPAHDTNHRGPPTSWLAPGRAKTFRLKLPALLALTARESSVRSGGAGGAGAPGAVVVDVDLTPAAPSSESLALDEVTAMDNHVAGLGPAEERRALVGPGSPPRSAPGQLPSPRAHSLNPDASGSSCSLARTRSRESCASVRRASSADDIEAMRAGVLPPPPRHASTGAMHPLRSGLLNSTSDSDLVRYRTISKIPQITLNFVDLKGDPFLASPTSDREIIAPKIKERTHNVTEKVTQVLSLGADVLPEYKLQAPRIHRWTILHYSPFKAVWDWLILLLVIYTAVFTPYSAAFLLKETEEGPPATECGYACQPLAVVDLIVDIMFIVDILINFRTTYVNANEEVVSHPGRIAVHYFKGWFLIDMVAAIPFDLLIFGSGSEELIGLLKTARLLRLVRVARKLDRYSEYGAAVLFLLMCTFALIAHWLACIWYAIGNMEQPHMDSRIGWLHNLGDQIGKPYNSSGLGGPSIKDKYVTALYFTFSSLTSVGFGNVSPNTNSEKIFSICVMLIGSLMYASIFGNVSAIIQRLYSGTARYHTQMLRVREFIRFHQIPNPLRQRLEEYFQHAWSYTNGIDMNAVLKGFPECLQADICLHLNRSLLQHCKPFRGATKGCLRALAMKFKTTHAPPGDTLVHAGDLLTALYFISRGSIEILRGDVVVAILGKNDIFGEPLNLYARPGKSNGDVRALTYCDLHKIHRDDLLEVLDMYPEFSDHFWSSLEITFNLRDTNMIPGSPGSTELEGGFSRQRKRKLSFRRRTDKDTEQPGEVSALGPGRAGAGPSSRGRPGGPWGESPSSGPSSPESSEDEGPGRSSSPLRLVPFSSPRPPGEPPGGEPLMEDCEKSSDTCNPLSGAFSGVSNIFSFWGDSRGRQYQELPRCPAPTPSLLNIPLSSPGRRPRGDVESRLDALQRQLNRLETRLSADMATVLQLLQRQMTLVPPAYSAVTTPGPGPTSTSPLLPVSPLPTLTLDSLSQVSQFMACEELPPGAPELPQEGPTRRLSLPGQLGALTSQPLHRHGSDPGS

| SMILES | hERG current change (%, negative = inhibition) at 10uM |
| --- | --- |
| COc1ccc(CNCC(O)COCc2cccs2)cc1 (stereo not drawn) | -60.8% |
| Cc1ccc2nc(N3CC(C)OC(C)C3)nc(-c3ccccc3)c2c1 (stereo not drawn) | 5.88% |
| COc1cc(C(=O)NNC(=O)c2cc(C)[nH]n2)cc(OC)c1OC | 18.8% |
| COc1ccccc1CN1CCN(Cc2nc(Cc3ccccc3)no2)CC1 | -36% |
| COc1ccccc1NC(=O)c1ccc(S(=O)(=O)N2CCCC2)cc1 | -20.3% |
| CC(C)(C)NCC(O)(c1ccc(Cl)cc1)c1ccc(Cl)cc1 | -13.8% |
| NNC(=O)c1sc2nc(N3CCOCC3)c3c(c2c1N)CCCC3 | 11% |
| COC(=O)C1CCN(C(=O)c2cc3c(=O)n4cccc(C)c4nc3n2Cc2ccccc2)CC1 | 13.2% |
| COc1ccc(CN(C)Cc2nc(Cc3ccccc3Cl)no2)cc1OC | -10.9% |
| Cc1cc(F)ccc1S(=O)(=O)Nc1ccc(C(=O)N2CCCCCC2)cc1 | -27.6% |
| CN1CCN(c2ccc(S(=O)(=O)N3CCOCC3)cc2NC(=O)CCc2ccccc2)CC1 | -8.75% |
| O=C1Nc2cc(C(=O)NCCCN3CCOCC3)ccc2S/C1=C/c1ccccc1F | -29.8% |
| O=C(NC1CCCCCC1)c1c(O)c2ccccc2[nH]c1=O | 8.34% |
| CC(=O)Nc1ccc(C(=O)NCCc2ccccc2)cc1 | 12.9% |
| CCOC(=O)c1cc(C#N)c(C)nc1N(CC)CC | -3.53% |
| COc1ccc(C(c2nnnn2Cc2ccccc2)N2CCN(C(=O)c3ccco3)CC2)cc1 (stereo not drawn) | -60.6% |
| CN1CCc2nc(SCc3ccccc3Br)c(C#N)cc2C1 | -28.2% |
| COc1ccc(S(=O)(=O)NCC(c2cccnc2)N2CCN(C)CC2)cc1C (stereo not drawn) | -62.9% |
| NCCNc1ccc2nnnn2n1 | 38.7% |
| CN(NS(=O)(=O)c1ccc(Br)cc1)c1nc(C(F)(F)F)nc2ccccc12 | 12.2% |
| COc1cccc(CN(C(=O)COc2ccccc2[N+](=O)[O-])C2CCS(=O)(=O)C2)c1 (stereo not drawn) | -42% |

| SMILES | hERG current change (%, negative = inhibition) at 10uM |
| --- | --- |
| O=C(NC1CC1)C1=C[C@H](c2ccccc2)C[C@H](OCc2ccc(CO)cc2)O1 | -19.9% |
| O=C1C2CCCN2C(c2ccccc2)N1c1nccs1 (stereo not drawn) | 17.7% |
| Cc1cc(-c2ccccc2)nc(N2CCC(C(=O)NC(C)C)CC2)n1 | 4.06% |
| O=C(CNC(=O)c1ccco1)OCc1cccc(Cl)c1 | -7.25% |
| CCOC(=O)C1(Cc2cccc(OC)c2)CCN(Cc2cnc(C)s2)CC1 | -12.2% |
| O=C(NCCCn1ccnc1)c1cc(-c2ccc(Br)cc2)on1 | -51.6% |
| Cc1cccc(OCC(=O)N2CCN(S(C)(=O)=O)CC2)c1 | 11.2% |
| COCCN(C)Cc1nc(C(c2ccccc2)c2ccccc2)no1 | 3.28% |
| COc1ccc(CCn2c(=N)c(C(=O)NCc3ccco3)cc3c(=O)n4cccc(C)c4nc32)cc1 | -75.6% |
| CCc1cc(=O)oc2c3c(cc(OCC(=O)NCc4ccncc4)c12)OC(C)(C)CC3 | -34.4% |
| O=C(c1ccc([N+](=O)[O-])cc1)N1CCc2ccccc2C1 | -44.7% |
| Cn1c(Cn2nnc3ccccc32)nnc1SCC(=O)N1c2ccccc2Sc2ccccc21 | -22.1% |
| O=C(CN(c1cccc([N+](=O)[O-])c1)S(=O)(=O)c1ccccc1)NCc1ccccc1 | -68.5% |
| O=c1oc2ccccc2c2c1nnn2CCO | 8.06% |
| COCCCNC(=O)c1cc2c(=O)n3cc(C)ccc3nc2nc1NCC1CCCO1 (stereo not drawn) | -71.9% |
| Fc1ccc(C2CC(c3ccc(F)cc3)n3ncnc3N2)cc1 (stereo not drawn) | -60% |
| Nc1c(C(=O)NC23CC4CC(CC(C4)C2)C3)sc2nc3c(c(C(F)(F)F)c12)CCC3 | 0.00528% |
| CCCC1=[N+](CC(C)=O)CCn2c(C)ccc21.[Br-] | 20.1% |
| CCn1c(=N)n(CCOc2ccc(OC)cc2)c2ccccc21 | -55.1% |
| Cc1ccc(CNS(=O)(=O)c2cc3c4c(c2)CCN4C(=O)CC3)cc1 | -29.4% |
| O=C(CN1CCN(CC(=O)Nc2cccc(F)c2)CC1)Nc1ccc(-c2ccccc2)cc1 | -28.6% |

| SMILES | hERG current change (%, negative = inhibition) at 10uM |
| --- | --- |
| CCOC(=O)N1CCC(c2cc(=O)n3[nH]cc(C(=O)OC)c3n2)CC1 | 9.34% |
| CC(C)CCNC(=O)c1cc([N+](=O)[O-])ccc1N1CCOCC1 | -17.1% |
| Brc1c(-c2ccccc2)nc2n1Cc1ccccc1-2 | 21.8% |
| OCc1nc2ccccc2n1CCCCOc1ccccc1 | 0.828% |
| CC1CN=C(Nc2ccccc2)S1 (stereo not drawn) | 7.23% |
| FC(F)Oc1ccc(-n2cc(-c3ccccc3)[n+]3c2CCCCC3)cc1.[Br-] | -55.6% |
| O=C(NCc1ccccc1)c1ccc(Cl)c(NC2=NC3CS(=O)(=O)CC3S2)c1 (stereo not drawn) | -0.123% |
| CCCNC(=O)c1ccc(N2CCC3(CC2)CC(c2ccccc2)=NO3)c([N+](=O)[O-])c1 | -53% |
| Cc1nn(C)c(Cl)c1CN1CCCC(C(=O)Nc2cccc(-n3cccn3)c2)C1 (stereo not drawn) | -50.2% |
| Cc1ccccc1N1CCN(C(=S)c2ccc(-c3ccc([N+](=O)[O-])cc3)o2)CC1 | 20.2% |
| OC(COc1ccc(F)cc1Cl)CN1CCc2ccccc2C1 (stereo not drawn) | -41.7% |
| CCc1ccccc1NC(=O)C1CCCN1S(=O)(=O)c1ccc(-c2ccc(=O)[nH]n2)s1 (stereo not drawn) | -54.7% |
| Cc1cc(Cl)c(OCCCCNC(C)(C)C)c(Br)c1.O=C(O)C(=O)O | -40.7% |
| O=S(=O)(c1ccc(Br)s1)N1CCN(c2ccnc3cc(Cl)ccc23)CC1 | -14.8% |
| c1coc(Cn2c(-c3ccco3)nc3ccccc32)c1 | -10% |
| Cc1ccc(-c2cn(-c3ccc(OC(F)F)cc3)c3[n+]2CCCCC3)cc1.[Br-] | -61.6% |
| Cc1c(NC(=O)CSc2ncnc3ccccc23)c(=O)n(-c2ccccc2)n1C | -38.8% |
| COc1ccc(CCNC(=O)C2CCCN(S(=O)(=O)c3cccc4nonc34)C2)cc1OC (stereo not drawn) | 10.5% |
| O=C1CCC([N+](=O)[O-])C(c2ccc(-c3ccccc3)cc2)N1 (stereo not drawn) | -11.3% |
| Cc1cc(=O)[nH]c2c(C)cc(S(=O)(=O)N3CCCCC3)cc12 | 4.69% |
| CCOc1ccc(-c2nnc(N3CCCCC3)c3ccccc23)cc1 | -6.17% |

| SMILES | hERG current change (%, negative = inhibition) at 10uM |
| --- | --- |
| Cc1cccn2c(=O)c3cc(C(=O)NC4CCCCCC4)sc3nc12 | 9.51% |
| CCOCCCNC(=O)c1cc2c(s1)-c1ccccc1SC2 | -5.28% |
| CC(=O)c1c(C)[nH]c(C(=O)COc2ccc3c(C)cc(=O)oc3c2)c1C | 7.54% |
| Cc1cccc(C(=O)N2CCN=C2SCc2ccc([N+](=O)[O-])cc2)c1 | -51.9% |
| C=CCc1cccc(/C=N/NC(=O)COc2ccc(-n3cnnn3)cc2)c1O | 11.3% |
| CC1CCN(C(C)C(=O)Nc2ccccc2-c2ccccc2)CC1.O=C(O)C(=O)O (stereo not drawn) | -15.4% |
| O=C(CCC(=O)N1CCN(S(=O)(=O)c2ccc(Cl)cc2)CC1)NC1CCCc2ccccc21 (stereo not drawn) | -52.6% |
| CCOc1c2ccc(C(=O)NCCCCc3ccccc3)cc2nn1CC | -14.1% |
| Cc1nc2sc3c(=O)[nH]nnc3c2c(C)c1Br | 15.5% |
| CCOC(=O)C1CCN(CC(C)(C)NS(=O)(=O)c2ccc(Cl)cc2)CC1 | -1.75% |
| C=CC1CN2CCC1CC2[C@@H](OC(=O)c1ccc(OC)cc1)c1ccnc2ccccc12 (stereo partly drawn) | -37.3% |
| O=C(CN1C(=O)NC2(CCCC2)C1=O)N1CCN(S(=O)(=O)c2ccccc2[N+](=O)[O-])CC1 | 7.61% |
| CN(C)S(=O)(=O)c1cccc(NC(=O)CSc2nc3ccccc3[nH]2)c1 | -22.2% |
| COc1ccc(NS(=O)(=O)c2cccc(C(=O)N3CCCCCCC3)c2)cc1 | -28.9% |
| Cc1cc(C)nc(SC2CCCCC2NS(=O)(=O)c2ccc(Cl)cc2)n1 (stereo not drawn) | -14.7% |
| Cc1ccc(C)c(N2CCN(C(=O)C3CCN(S(=O)(=O)c4cccc5nsnc45)CC3)CC2)c1 | -8.49% |
| O=C(Cc1ccccc1)N/N=C/c1ccc(S(=O)(=O)[O-])o1 | 26.2% |
| CC(NC(=O)Nc1ccc([N+](=O)[O-])cc1)C(c1cccs1)N1CCCC1 (stereo not drawn) | -60.1% |
| Cc1cccc(NC(=O)CSCC(=O)Nc2ccccc2N2CCCCC2)c1 | -1.89% |
| CC(C)c1nc2oc3c(N(C)CCO)ncnc3c2c2c1CCC2 | -28.1% |
| CC(=O)Nc1ccc(S(=O)(=O)NC2(C(F)(F)F)NC(=O)N(C3CCCCC3)C2=O)cc1 (stereo not drawn) | 2.87% |
